# Assay results reported in publication PMC8384837, “Expanding the binding specificity for RNA recognition by a PUF domain”.
# Experiments:
# Assay in all cases: yeast three-hybrid, YBZ-1, SC-Leu-His + 0.5 mM 3-AT, 4 days
# Conditions in all cases: tags: N-Gal4 AD-HA kept; label: inside an RPR1-promoter hybrid RNA with tandem MS2 sites; ssRNA
# [1] = target: PUM1 PUF domain R4-SPL (Homo sapiens, UniProt Q14671 828-1176, N971S;H972P;Q975L)
# Outline: (§1)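 Repeat regions from input (SC-Leu) and selection (SC-Leu-His + 0.5 mM 3-AT) plates were PCR-amplified and Illumina-sequenced after four days of growth. The cells were strain YBZ-1 with a LexA–MS2 coat fusion and a HIS3 reporter, co-expressing Pumilio-1 PUF domain libraries and matching RNA elements from a centromeric plasmid. The interaction score is the log change in variant frequency from input to selection, taken in log2 with a pseudocount of 1 for absent variants.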
# [2] = target: PUM1 PUF domain R3-VCQ (Homo sapiens, UniProt Q14671 828-1176, C935V;R936C)
# PUM1 PUF domain R3-VCQ, sequence (Q14671 828-1176 C935V/R936C): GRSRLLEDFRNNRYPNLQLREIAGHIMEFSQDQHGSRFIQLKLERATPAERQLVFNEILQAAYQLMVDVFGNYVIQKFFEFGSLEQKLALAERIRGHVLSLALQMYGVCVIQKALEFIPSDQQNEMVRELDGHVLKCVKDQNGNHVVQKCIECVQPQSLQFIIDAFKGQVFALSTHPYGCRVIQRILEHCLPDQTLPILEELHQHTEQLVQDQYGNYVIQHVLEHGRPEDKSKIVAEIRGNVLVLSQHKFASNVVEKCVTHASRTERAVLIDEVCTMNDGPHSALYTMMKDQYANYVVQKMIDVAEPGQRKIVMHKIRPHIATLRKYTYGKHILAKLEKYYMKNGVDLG
# Outline: as §1
# [3] = target: PUM1 PUF domain R4-AQS (Homo sapiens, UniProt Q14671 828-1176, N971A;H972Q;Q975S)
# PUM1 PUF domain R4-AQS, sequence (Q14671 828-1176 N971A/H972Q/Q975S): as the sequence (Q14671 828-1176 C935V/R936C) above, with V108C, C109R, N144A, H145Q, Q148S counted along it
# Outline: as §1
# [4] = target: PUM1 PUF domain R4-ALG (Homo sapiens, UniProt Q14671 828-1176, N971A;H972L;Q975G)
# Outline: as §1
# [5] = target: PUM1 PUF domain R5-VRV (Homo sapiens, UniProt Q14671 828-1176, C1007V;Q1011V)
# Outline: as §1
# [6] = target: T1, PUM1 PUF domain R6-DWQ (Homo sapiens, UniProt Q14671 828-1176, N1043D;Y1044W)
# T1 sequence: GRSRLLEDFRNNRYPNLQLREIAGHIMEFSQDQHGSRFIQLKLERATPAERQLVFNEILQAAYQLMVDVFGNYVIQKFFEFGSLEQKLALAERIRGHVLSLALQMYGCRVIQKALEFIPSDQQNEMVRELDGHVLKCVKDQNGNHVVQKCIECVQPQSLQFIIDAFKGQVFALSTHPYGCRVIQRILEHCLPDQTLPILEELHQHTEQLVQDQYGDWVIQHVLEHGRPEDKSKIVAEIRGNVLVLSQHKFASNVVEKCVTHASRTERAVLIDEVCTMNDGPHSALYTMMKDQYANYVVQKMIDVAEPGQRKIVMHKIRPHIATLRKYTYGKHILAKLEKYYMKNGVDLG
# Outline: as §1
# [7] = target: PUM1 PUF domain R1-GGR (Homo sapiens, UniProt Q14671 828-1176, S863G;R864G;Q867R)
# PUM1 PUF domain R1-GGR, sequence (Q14671 828-1176 S863G/R864G/Q867R): as the sequence (Q14671 828-1176 C935V/R936C) above, with S36G, R37G, Q40R, V108C, C109R counted along it
# Outline: as §1
# [8] = target: PUM1 PUF domain R1-KTR (Homo sapiens, UniProt Q14671 828-1176, S863K;R864T;Q867R)
# PUM1 PUF domain R1-KTR, sequence (Q14671 828-1176 S863K/R864T/Q867R): as the sequence (Q14671 828-1176 C935V/R936C) above, with S36K, R37T, Q40R, V108C, C109R counted along it
# Outline: as §1
# [9] = target: PUM1 PUF domain R1-NFR (Homo sapiens, UniProt Q14671 828-1176, S863N;R864F;Q867R)
# Outline: as §1
# [10] = target: PUM1 PUF domain R3-QRR (Homo sapiens, UniProt Q14671 828-1176, C935Q;Q939R)
# Outline: as §1
# [11] = target: PUM1 PUF domain R5-HQD (Homo sapiens, UniProt Q14671 828-1176, C1007H;R1008Q;Q1011D)
# PUM1 PUF domain R5-HQD, sequence (Q14671 828-1176 C1007H/R1008Q/Q1011D): as the sequence (Q14671 828-1176 C935V/R936C) above, with V108C, C109R, C180H, R181Q, Q184D counted along it
# Outline: as §1
# [12] = target: PUM1 PUF domain R5-KLM (Homo sapiens, UniProt Q14671 828-1176, C1007K;R1008L;Q1011M)
# PUM1 PUF domain R5-KLM, sequence (Q14671 828-1176 C1007K/R1008L/Q1011M): as the sequence (Q14671 828-1176 C935V/R936C) above, with V108C, C109R, C180K, R181L, Q184M counted along it
# Outline: as §1
# [13] = target: PUM1 PUF domain R5-MKR (Homo sapiens, UniProt Q14671 828-1176, C1007M;R1008K;Q1011R)
# Outline: as §1
# [14] = target: PUM1 PUF domain R5-PWL (Homo sapiens, UniProt Q14671 828-1176, C1007P;R1008W;Q1011L)
# Outline: as §1
# [15] = target: PUM1 PUF domain R5-KGI (Homo sapiens, UniProt Q14671 828-1176, C1007K;R1008G;Q1011I)
# PUM1 PUF domain R5-KGI, sequence (Q14671 828-1176 C1007K/R1008G/Q1011I): as the sequence (Q14671 828-1176 C935V/R936C) above, with V108C, C109R, C180K, R181G, Q184I counted along it
# Outline: as §1
# [16] = target: PUM1 PUF domain R5-GQQ (Homo sapiens, UniProt Q14671 828-1176, C1007G;R1008Q)
# Outline: as §1
# [17] = target: PUM1 PUF domain R5-EKL (Homo sapiens, UniProt Q14671 828-1176, C1007E;R1008K;Q1011L)
# Outline: as §1
# PUM1 PUF domain R4-SPL, sequence (Q14671 828-1176 N971S/H972P/Q975L): as the sequence (Q14671 828-1176 C935V/R936C) above, with V108C, C109R, N144S, H145P, Q148L counted along it
sequence,measurement,setting,value
GGCUAGAACUAGUGGAUCCCCCGGCGCCCGGCGGCUCGAGCCCGGGUAAGUGUAAAUAGUCUGCAUGCCGCCGGGCGCCAUGCCUGCAGGUCGACUCUAGAAAACAUG,binding signal,[1],2.38 log2 enrichment (interaction score)
same,binding signal,[2],2.76 log2 enrichment (interaction score)
same,binding signal,[3],2.27 log2 enrichment (interaction score)
same,binding signal,[4],2.12 log2 enrichment (interaction score)
same,binding signal,[5],3.36 log2 enrichment (interaction score)
same,binding signal,[6],2.34 log2 enrichment (interaction score)
GGCUAGAACUAGUGGAUCCCCCGGCGCCCGGCGGCUCGAGCCCGGGUAAGUGUAUAUAGUCUGCAUGCCGCCGGGCGCCAUGCCUGCAGGUCGACUCUAGAAAACAUG,binding signal,[1],1.39 log2 enrichment (interaction score)
GGCUAGAACUAGUGGAUCCCCCGGCGCCCGGCGGCUCGAGCCCGGGUAAGUGUAAAUUGUCUGCAUGCCGCCGGGCGCCAUGCCUGCAGGUCGACUCUAGAAAACAUG,binding signal,[7],1.86 log2 enrichment (interaction score)
same,binding signal,[8],4.86 log2 enrichment (interaction score)
GGCUAGAACUAGUGGAUCCCCCGGCGCCCGGCGGCUCGAGCCCGGGUAAGUGUAAAUCGUCUGCAUGCCGCCGGGCGCCAUGCCUGCAGGUCGACUCUAGAAAACAUG,binding signal,[7],3.41 log2 enrichment (interaction score)
same,binding signal,[9],6.39 log2 enrichment (interaction score)
GGCUAGAACUAGUGGAUCCCCCGGCGCCCGGCGGCUCGAGCCCGGGUAAGUGUAAUUAGUCUGCAUGCCGCCGGGCGCCAUGCCUGCAGGUCGACUCUAGAAAACAUG,binding signal,[2],0.32 log2 enrichment (interaction score)
same,binding signal,[10],4.3 log2 enrichment (interaction score)
GGCUAGAACUAGUGGAUCCCCCGGCGCCCGGCGGCUCGAGCCCGGGUAAGUGUUAAUAGUCUGCAUGCCGCCGGGCGCCAUGCCUGCAGGUCGACUCUAGAAAACAUG,binding signal,[11],3.03 log2 enrichment (interaction score)
same,binding signal,[12],0.44 log2 enrichment (interaction score)
same,binding signal,[13],1.52 log2 enrichment (interaction score)
same,binding signal,[14],3.31 log2 enrichment (interaction score)
GGCUAGAACUAGUGGAUCCCCCGGCGCCCGGCGGCUCGAGCCCGGGUAAGUGUCAAUAGUCUGCAUGCCGCCGGGCGCCAUGCCUGCAGGUCGACUCUAGAAAACAUG,binding signal,[12],2.69 log2 enrichment (interaction score)
same,binding signal,[15],3.97 log2 enrichment (interaction score)
same,binding signal,[13],2.84 log2 enrichment (interaction score)
same,binding signal,[16],4.12 log2 enrichment (interaction score)
same,binding signal,[17],2.47 log2 enrichment (interaction score)
